Screening results from PubChem.
Shown are actives, neighbours in structure and some others; about 8.8% of the full set was active somewhere.
LMNA splice mod: modulators of lamin A splicing; 200,000 tested, 0.01% active; HeLa LMNA splicing GFP/RFP minigene ratio, 48 h; Potency, µM (highest dose often 46.1 µM), for inactives: at the highest dose ratio change, negative = inhibition, usual class: inhibitors; active means well fitted inhibition curve with a large enough effect in the signal ratio, with a control signal flat, not every such curve was filed as active; inconclusive means small, poorly fitted or top-dose-only effect, or effect the other way, or a change in a side signal; the % refers to the signal ratio; further: on the % scale 0 is the no-effect control and ±100 the full control effect
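S3 HeLa cells stably expressing lamin A-EGFP splicing minigene plus DsRed2, 600 cells/well, 48 h compound exposure at 37C. Laser-scanning cytometry; analysed as GFP (500-530 nm)/RFP (575-640 nm) total intensity ratio; 0.5% DMSO vehicle.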
ALDH1A1 inh: ALDH1A1 (human) enzyme inhibition. P00352. Purified ALDH1A1, NADH fluorescence, propionaldehyde substrate. Potency, µM (top dose mostly 75.3 µM), for the others: at the top dose activity, negative = inhibition, most hits filed as inhibitors. 220,000 tested, 7.3% active. AID 1030;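 further: plate controls were no enzyme wells and a reference inhibitor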
Target sequence (P00352 whole entry, looked up): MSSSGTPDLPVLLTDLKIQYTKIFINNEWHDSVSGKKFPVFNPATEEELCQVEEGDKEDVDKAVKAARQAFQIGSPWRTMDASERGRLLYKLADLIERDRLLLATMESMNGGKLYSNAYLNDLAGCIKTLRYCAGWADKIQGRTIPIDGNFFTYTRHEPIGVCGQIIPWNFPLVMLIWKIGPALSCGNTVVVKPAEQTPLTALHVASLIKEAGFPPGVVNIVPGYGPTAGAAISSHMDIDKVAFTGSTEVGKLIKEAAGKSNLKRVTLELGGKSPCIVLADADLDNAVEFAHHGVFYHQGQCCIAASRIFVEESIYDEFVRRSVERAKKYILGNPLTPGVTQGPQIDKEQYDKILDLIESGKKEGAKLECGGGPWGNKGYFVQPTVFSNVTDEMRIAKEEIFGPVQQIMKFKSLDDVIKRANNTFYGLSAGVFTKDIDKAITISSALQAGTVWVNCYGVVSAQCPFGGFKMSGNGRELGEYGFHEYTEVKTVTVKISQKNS
HPGD block: blocks human HPGD enzyme activity; P15428; purified HPGD, NADH fluorescence kinetic, PGE2 substrate; Potency, µM, without a hit: top-dose activity change, negative = inhibition, usual class: inhibitors; 150,000 tested, 4.3% active; AID 894; further: on the % scale 0 is the no-effect control and ±100 the full control effect
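20 nM HPGD preincubated 15 min at room temperature with compound in 50 mM Tris-HCl pH 8, 0.01% Tween 20. Started with 1 mM NAD+ and 30 uM prostaglandin E2; NADH fluorescence (360/450 nm) read 5 times over 30-s intervals, last minus first.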
HttQ103 aggreg: reduces HttQ103-GFP aggregates in PC12 cells; PC12 HttQ103-GFP aggregates, Acumen cytometry, 40 h; Potency, µM (top dose mostly 46.1 µM), without a hit: at the highest dose activity change, negative = inhibition, usual class: inhibitors; 220,000 tested, 1.1% active; active means well fitted curve in the direction sought with a large enough effect; inconclusive means small, poorly fitted or top-dose-only effect, or another doubt; inactive means no such curve, though single readings can be large; an effect the other way counts as inactive or inconclusive; further: on the % scale 0 is the no-effect control and ±100 the full control effect; nearly all actives have a fitted effect of over 60% in size
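Compounds (qHTS titration) were added to PC12 cells expressing an ecdysone-driven HTT exon 1 Q103–GFP fusion after induction with 100 nM tebufenozide. Aggregate formation was measured as GFP objects in cell lysates.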
HTT ATP protect: Huntington cell model cytoprotection by ATP luminescence. 230,000 tested, 0.14% active. Potency, µM (top dose mostly 56.4 µM), without a hit: cytoprotection (ATP increase), actives largely listed as activators. PC12 HTT-Q103 induced, cytoprotection, ATP luminescence, 40 h. AID 1471; active means well fitted curve in the direction sought with a large enough effect; inconclusive means small, poorly fitted or top-dose-only effect, or another doubt; inactive means no such curve, though single readings can be large; an effect the other way counts as inactive or inconclusive; further: % of control where 0% means no effect; nearly all actives have a fitted effect of over 45% in size
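PC12 cells with ecdysone-inducible HTT exon 1 Q103-GFP, induced with 100 nM tebufenozide and co-treated with library compounds in a dose series (1536-well, 1500 cells/well). Cytoprotection read as ATP content by ATPlite luminescence.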
Active calls of the source: *; u = inconclusive; x = not tested or not shown; [ ] = dose if it differs, or a comment. Unless noted, the call rests on the fitted dose curve; in most records, active means well fitted inhibition curve with a large enough effect (not every such curve was filed as active); inconclusive means small, poorly fitted or top-dose-only effect, or another doubt; inactive means no such curve, though single readings can be large or run the other way. Potency means the concentration at half of the fitted maximal effect.

SMILES	LMNA splice mod	ALDH1A1 inh	HPGD block	HttQ103 aggreg	HTT ATP protect
COc1ccccc1-c1nn2c(-c3ccccc3Cl)nnc2s1	6%	-11%	-11%	9%	-18%
C[Si](C)(C)Cl	x	22µM*	-6%	x	-4%
CCC(=O)NC(NC(=S)Nc1c(C)n(C)n(-c2ccccc2)c1=O)C(Cl)(Cl)Cl (configuration not stated)	-4%	-1%	-15%	u	20%[10 µM]
COc1ccc(N(C(C)C(=O)N/N=C/c2ccc(OC(C)C)cc2)S(C)(=O)=O)cc1 (configuration not stated)	u	14µM*	-29%	16%	-7%
CCn1cc(S(=O)(=O)c2cccc(C)c2)c(=O)c2cc(F)c(N3CCCC(C)C3)cc21 (configuration not stated)	-3%[46 µM]	x	x	x	x
C=CCc1ccc(OCCCCNC2CCCC2)c(OC)c1	u	-6%	x	-1%	-40%
O=C(NC(=S)NCc1ccccc1)c1ccccc1F	-4%	32µM*	-25%	2%	-10%
COCCCn1c(SCC(=O)Nc2ccc(F)cc2)nc2c(sc3ccccc32)c1=O	13%[46 µM]	x	x	x	x
Cc1sc2nc(CSCC(=O)Nc3ccc(OC(F)F)cc3)[nH]c(=O)c2c1C	x	40µM*	x	8%	1%[10 µM]
Cn1cccc1/C=C1\SC(=O)N(c2ccc(O)cc2)C1=O	10%	-2%	-11%	12%	-18%[10 µM]
CC(O)CN1C(=O)C(CC(=O)Nc2ccc(Cl)cc2)SC1=Nc1ccccc1 (configuration not stated)	-3%	22µM*	-14%	14%	17%
COc1ccc(NC(=O)CN2C(=O)CC(c3ccc(C)c(C)c3)=Nc3ccccc32)cc1OC	-7%[46 µM]	x	x	x	x
Cc1ccc(NC(=O)c2cc(NC(=O)C3CC=CCC3C(=O)O)ccc2N2CCOCC2)cc1 (configuration not stated)	0%	13µM*	-10%	10%	-1%
COc1ccc(OCc2nnc(SCC(=O)NCc3ccco3)o2)cc1	4%	1%	-11%	-1%	-16%
C(=N\n1cnnc1)/c1ccc(OCc2ccccc2)cc1	14%	u	-29%	0%	-22%
Cc1cccc(N2CCN(C(=O)c3cc(S(=O)(=O)N4CCC(C)CC4)cn3C)CC2)c1C	-6%[46 µM]	x	x	x	x
COc1ccc(C(=O)C(CN2CCOCC2)c2ccccc2)cc1 (configuration not stated)	u	-6%	1%	x	22µM*
S=c1nn[nH]n1C12CC3CC(CC(C3)C1)C2	3%	2.8µM*	u	15%	0%
CC1(C)OC1COc1c2ccoc2cc2oc(=O)ccc12 (configuration not stated)	-8%[46 µM]	u	x	-1%[9.22 µM]	-6%[10 µM]
Cc1ccccc1Nc1nc(N)nc(COC(=O)c2cccc(S(=O)(=O)NCc3ccccc3)c2)n1	-9%	11%	28µM*	0%	20%[10 µM]
Cc1nnc(NC(=O)C2c3ccccc3Oc3ccccc32)s1	u	-14%	22µM*	u	-17%[10 µM]
COC(=O)/C(=C1/OC(=O)C(c2ccccc2)=C1O)c1ccccc1	x	0%	-12%	x	-59%
O=C(CCSCCc1ccccn1)Nc1ccc(Cc2ccncc2)cc1	u	6%	x	-6%	-5%
CN1CCN(C(=S)NC(=O)c2ccc(Cl)cc2)CC1	16%[46 µM]	18µM*	x	-1%[9.22 µM]	-4%[10 µM]
O=C(CSC1=NCCS1)Nc1ccc(S(=O)(=O)NC2CCCCC2)cc1	-7%	u	16µM*	-6%	0%
SMILES	LMNA splice mod	ALDH1A1 inh	HPGD block	HttQ103 aggreg	HTT ATP protect
CCOc1ccc(-c2c(=O)n(OCc3ccc([N+](=O)[O-])cc3)c3ccccc3[n+]2[O-])cc1	u	20µM*	-19%	-9%	6%[10 µM]
COc1ccccc1NC(=O)c1c(C)cc(C)nc1SCC(=O)Nc1cccc(C)c1	7%[46 µM]	x	x	x	x
CCOC(=O)/C=C/CCCC=O	x	6%	-6%	x	-35%
CCOc1ccc(N2C(=O)CSC23CCCCC3)cc1	4%	u	x	-6%	-2%
Cc1cccc2nc(CSc3nnnn3-c3ccccc3)cn12	3%	10µM*	2%	3%	-19%
CSCC[C@H](NC(=O)OC(C)(C)C)c1nnc(SCC(=O)Nc2ccc(C)cc2C)o1	0%	3%	-13%	7%	-3%[0.074 µM]
Cc1ccc(-c2ccc(/C=N/N3C(=O)C4C5C=CC(CC5)C4C3=O)o2)c([N+](=O)[O-])c1 (configuration not stated)	-20%	0.89µM*	16µM*	-32%	0%
COc1ccc(-c2cn3nc(N4CCCC(C(=O)Nc5cc(C)ccc5C)C4)sc3n2)cc1 (configuration not stated)	-1%[46 µM]	x	x	x	x
CCOc1ccccc1N(CC(=O)N1CCOCC1)S(=O)(=O)c1ccc(SC)cc1	9%	8.9µM*	2%	-13%	-6%[10 µM]
OCC1OC(n2cnc3c(NCc4ccco4)ncnc32)C(O)C1O (configuration not stated)	u	0%	-12%	x	x
CC(Oc1ccccc1F)C(=O)/C=C/N(C)C (configuration not stated)	u	19%	28µM*	5%	3%
Cc1cc(C)nc(NS(=O)(=O)c2ccc(NC(=S)NC(=O)C3CCCC3)cc2)n1	-2%	-15%	-7%	23%	-19%
CC1=Nn2c(nnc2-c2ccccc2Cl)SC1	2%	-11%	25µM*	12%	-5%[0.074 µM]
C=CCn1c(C)nc2c(sc3nc4c(cc32)COC(C)(C)C4)c1=O	x	u	x	1%[9.22 µM]	-25%[10 µM]
COCCNc1nc2nonc2nc1N(C)Cc1cccc2cnccc12	13%[46 µM]	5µM*	x	-25%[9.22 µM]	-33%[10 µM]
Cc1ccc(CSCC(Nc2ccc(C(=O)O)cc2[N+](=O)[O-])C(=O)O)cc1 (configuration not stated)	6%	u	-10%	10%	19%
Cc1ccc(S(=O)(=O)N2C(=O)C(c3ccccc3)SC2=Nc2ccccc2)cc1 (configuration not stated)	4%	8.9µM*	10µM*	-5%	11%
Cc1ccccc1-c1nc(-n2ccnc2)c2ccccc2n1	u	-3%	-10%	x	25%
O=C1c2ccccc2C(=O)C1Cc1cccc2ccccc12	-7%	u	14µM*	-6%	4%[10 µM]
CCOC(=O)CCCCC(=O)c1[nH]c(=O)[nH]c1CSc1nnc2c3ccccc3n(C(C)C)c2n1	-13%	13µM*	u	-9%	x
CCNC(=S)N1CCN(c2ccc([N+](=O)[O-])cc2)CC1	2%	3.2µM*	-10%	1%	-2%
O=C(NC(=S)Nc1nc(-c2ccccc2)cs1)c1ccco1	u	14µM*	x	19%	-31%
